Compounds with a hit are over-represented: about 4.1% of the library has one in this group of screens.
PRMT1 FP inh: PRMT1 (human) inhibition, primary screen | 370,000 compounds, 1.3% hits | inhibition, % at 2.79 µM | recombinant PRMT1, activity-based probe fluorescence polarization | Q99873;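 active = inhibition above about 21% made by adding two undisclosed values, limit read from the data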
ABHD5 PLIN5 PPI: blocks binding of human ABHD5 to perilipin-5; inhibition, % at 4 µM; Split G. princeps luciferase complementation, luminescence, 4 h; 360,000 compounds, 0.78% hits;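 active = inhibition above the mean inhibition across every tested compound plus 3 SD, cut at about 22% in these data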;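 note: 0% = DMSO only wells and the 100% control is not disclosed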
LEDGF integ inh: blocks HIV-1 LEDGF/p75-dependent DNA integration; inhibition, % at 3.7 µM; TR-FRET IN-LEDGF/p75 DNA integration, Eu/Cy5; 370,000 compounds, 0.64% hits;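 active = inhibition above the screen-wide mean plus 3 SD, cut at about 13% in these data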;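 note: signal is the Cy5 over europium emission ratio at 671 and 618 nm; 0% = plate median of compound wells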
UHRF1 binding: blocks human UHRF1 binding to methylated DNA; inhibition, % at 4.4 µM; AID 687016; UHRF1 binding to methylated oligo, TR-FRET; 370,000 compounds, 0.75% hits; Q96T88; in the data active = inhibition above about 21%;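 note: UHRF1 SRA domain binding a hemimethylated CpG hairpin DNA probe; 0% = median of test compound wells and 100% = reference inhibitor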
Target sequence (Q96T88 whole entry, looked up, the tested form may be a part): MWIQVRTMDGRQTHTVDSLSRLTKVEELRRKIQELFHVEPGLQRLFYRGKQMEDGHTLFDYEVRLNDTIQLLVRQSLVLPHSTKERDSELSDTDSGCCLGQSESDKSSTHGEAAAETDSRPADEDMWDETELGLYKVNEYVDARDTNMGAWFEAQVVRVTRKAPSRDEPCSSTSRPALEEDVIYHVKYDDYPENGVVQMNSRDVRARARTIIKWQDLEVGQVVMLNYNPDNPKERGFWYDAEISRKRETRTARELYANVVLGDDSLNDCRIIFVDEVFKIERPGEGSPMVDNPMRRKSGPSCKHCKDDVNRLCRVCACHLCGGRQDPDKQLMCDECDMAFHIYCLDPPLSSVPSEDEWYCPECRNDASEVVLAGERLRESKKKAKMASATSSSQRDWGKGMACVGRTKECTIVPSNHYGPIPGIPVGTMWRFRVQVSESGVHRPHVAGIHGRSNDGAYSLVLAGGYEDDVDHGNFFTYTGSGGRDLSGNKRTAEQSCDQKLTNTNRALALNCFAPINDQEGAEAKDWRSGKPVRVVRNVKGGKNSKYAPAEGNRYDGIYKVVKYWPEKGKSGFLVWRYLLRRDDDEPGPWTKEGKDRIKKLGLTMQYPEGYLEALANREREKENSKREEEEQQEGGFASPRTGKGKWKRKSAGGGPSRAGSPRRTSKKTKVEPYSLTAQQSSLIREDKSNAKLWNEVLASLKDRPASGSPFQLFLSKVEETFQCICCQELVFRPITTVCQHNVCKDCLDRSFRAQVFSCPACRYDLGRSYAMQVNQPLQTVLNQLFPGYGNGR
MBD2 inh: inhibitors of human MBD2 binding to methylated oligonucleotide; Q9UBB5; TR-FRET; inhibition, % at 4.4 µM; 370,000 compounds, 0.31% hits; AID 686964; in the data active = inhibition above about 13%
rCAG binder: r(CAG) repeat RNA binding | TO-PRO-1 dye displacement fluorescence | inhibition, % at 3 µM | AID 651821 | 370,000 compounds, 1.3% hits;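 active = inhibition above the plate cutoff, the mean of all test compounds on that plate plus 3 SD, cut at about 35% in these data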;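 note: 0% = DMSO alone and 100% = 100 µM mitoxantrone as full dye displacement; higher means more dye released from RNA so lower well fluorescence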
rCAG binder conf: r(CAG) RNA repeat binding, confirmation. shares compounds with rCAG binder. TO-PRO-1 dye displacement fluorescence. inhibition, % at 3 µM. 4,300 compounds, 70% hits;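 active = inhibition above a per-plate cutoff, the mean inhibition of sample wells plus 3 SD, cut at about 35% in these data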;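 note: loss of TO-PRO-1 fluorescence as compound displaces dye from 1x1 AA loop RNA; 0% = DMSO only wells and 100% = 100 µM mitoxantrone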
dCAG dye counter: counter-screen for rCAG RNA binders: DNA CAG dye complex inhibitors; shares compounds with rCAG binder; d(CAG) DNA oligo TO-PRO-1 dye displacement, fluorescence; inhibition, % at 3 µM; 4,300 compounds, 94% hits;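 active = inhibition above its plate's cutoff, the mean test-well inhibition plus 3 SD, cut at about 4.8% in these data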;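 note: 0% = DNA dye mix with DMSO and 100% = 100 µM mitoxantrone; hits displace the dye from DNA and so lower well fluorescence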
The depositor's hits bear a star; x = not tested or not shown.

SMILES	PRMT1 FP inh	ABHD5 PLIN5 PPI	LEDGF integ inh	UHRF1 binding	MBD2 inh	rCAG binder	rCAG binder conf	dCAG dye counter
O=Cc1ccc(-c2nc3ccccc3s2)o1	3.0	-3.5	3.5	-6.8	-4.8	5.2	x	x
COc1cccc([C@@H]2CC=C(C(=O)O)[C@H](c3ccc(C)cc3)N2S(=O)(=O)c2ccc(C)cc2)c1	1.7	-11.0	-3.3	4.5	0.3	30.0	x	x
CCOc1ccc(NS(=O)(=O)c2ccc(NS(=O)(=O)c3ccccc3)cc2)cc1	-1.2	1.0	-3.2	1.9	-0.5	36.4*	18.7	2.5
O=C1CCCC2=C1C(c1cn(-c3ccccc3)nc1-c1cccs1)c1c([nH]c(=O)[nH]c1=O)N2 (configuration not stated)	-3.6	-4.2	1.4	-0.7	-6.6	39.1*	26.9	15.3*
O=c1[nH][nH]c2cc(=O)n(-c3cccc(C(F)(F)F)c3)nc12	8.2	1.3	4.2	-2.6	-0.8	58.8*	48.3*	16.6*
COC(=O)C[C@H]1CC[C@@H]2[C@H](COc3ccc(NC(=O)NCc4ccccc4)cc3C(=O)N2C)O1	-3.0	x	2.8	4.6	5.1	1.0	x	x
O=C(c1ccncc1)N1CCN(C(=O)c2cccs2)CC1	-0.2	4.9	-0.4	-0.6	4.5	2.1	x	x
OC(c1ccccc1)(c1ccccc1)C1CCN(CCCOc2ccc(C(F)(F)F)cc2)CC1	-3.0	x	0.9	1.7	-0.8	-0.2	x	x
O=C(N[C@@H](Cc1cccnc1)C(=O)N1CCC[C@H]1C(=O)NCCc1ccccc1Cl)C1CC1	2.9	x	-0.3	3.0	2.6	-2.5	x	x
CCC(NC(=O)Cn1c(-c2ccccc2)cc(C(C)=O)c1C)c1ccccc1 (configuration not stated)	-0.5	x	0.0	0.4	3.0	3.2	x	x
Cc1ccc(OCc2nnn(CC(=O)NS(=O)(=O)c3c(C)noc3C)c2-c2ccccc2)cc1	0.8	-1.6	0.1	-1.1	-2.4	61.2*	67.4*	18.8*
CC(=O)CSc1nsc(SCC(C)=O)c1C#N	19.0	-30.8	-0.5	-11.5	-5.9	35.0*	38.3*	17.6*
O=C(Nc1sc2c(c1C(=O)O)CCCCC2)c1cccs1	10.4	-3.5	-0.3	4.2	10.9	35.9*	18.5	4.7*
COc1ccc(C2=CC3=C(Br)C(=O)C(C)(OC(=O)c4ccco4)C(=O)C3=CO2)cc1 (configuration not stated)	x	13.2	x	x	x	x	x	x
Cc1cccc(-c2cccc3c4c([nH]c23)[C@@H]2C[C@H](N(C)C(=O)c3ccco3)[C@H]([C@H](C)O)CN2CC4)c1	2.6	x	3.0	-1.0	-0.9	3.5	x	x
O=C(CCn1nnc2ccccc21)N1CCN(c2cccc(C(F)(F)F)c2)CC1	-6.8	x	4.4	1.6	-1.3	-0.5	x	x
CCCCN(C)S(=O)(=O)c1ccc2[nH]c(=O)oc2c1	-2.3	x	1.1	-3.3	-7.7	4.8	x	x
O=C(Nc1ccccc1)Nc1nc2ncccn2c1-c1ccc(C(F)(F)F)cc1	2.9	x	-1.8	3.4	2.5	4.4	x	x
CCOc1cc(/C=C(/NC(C)=O)C(=O)O)cc(Cl)c1OCc1cccc(Br)c1	3.2	-1.9	0.1	5.5	1.2	44.0*	32.8	5.5*
COc1ccccc1NC(=O)OC1CC2CC1[C@H]1CCCCN1[C@H]2C (some centres not stated)	4.3	x	0.5	-1.0	3.0	9.1	x	x
COc1ccc([C@@H]2CC=C(C(=O)O)[C@H](c3ccc(C(C)(C)C)cc3)N2S(=O)(=O)c2ccc(C)cc2)cc1OC	-2.4	1.4	2.7	6.0	-2.0	67.3*	65.8*	28.4*
CCNC(=S)NNC(=O)c1cc(-c2ccc(OCC)cc2)nc2ccccc12	0.3	-5.6	-11.3	-4.3	0.7	42.5*	48.0*	16.5*
COc1cccc([C@@H]2CC=C(C(=O)O)[C@H](c3ccc(Cl)cc3)N2S(=O)(=O)c2ccc(C)cc2)c1	0.1	-0.6	-0.9	-1.0	-3.6	63.5*	62.3*	22.8*
COC(=O)[C@]12C[C@H](CC(=O)N3CCC(c4ccccc4)CC3)C(=O)N(Cc3cccc4ccccc34)C1=C[C@H](C(C)C)O[C@@H]2C1CC1	0.2	x	-0.7	0.5	4.5	6.6	x	x
CN(Cc1ccc(F)cc1)S(=O)(=O)c1nnc(NC(=O)c2ccccc2)s1	2.1	-2.1	-1.5	-1.4	1.7	42.2*	43.1*	11.3*
SMILES	PRMT1 FP inh	ABHD5 PLIN5 PPI	LEDGF integ inh	UHRF1 binding	MBD2 inh	rCAG binder	rCAG binder conf	dCAG dye counter
O=C(O)c1cccc(Nc2nc(-c3ccccc3)nc3ccccc23)c1	0.2	1.6	6.5	2.5	-5.4	49.5*	34.3	7.6*
O=C(NN=Cc1ccco1)c1cccnc1	-0.6	x	-1.3	1.0	-2.1	1.2	x	x
COC(=O)c1sc(NC(=S)NNC(=O)c2c(Br)c(C)nn2C)c(C(=O)OC)c1C	10.6	8.0	-0.3	-1.0	0.7	69.2*	90.1*	70.1*
O=C(/C=C/c1cccs1)Nc1sc2c(c1C(=O)O)CCCC2	0.7	-12.7	-0.9	-1.6	-4.7	53.0*	28.1	6.7*
CCOC(=O)N1CCC(NC(=O)c2cc(C(=O)NCc3cccc(Cl)c3)ccc2CO)CC1	2.1	-1.3	0.6	-1.1	2.1	-9.0	x	x
O=C1NC(=S)/C(=C\c2ccc(-c3ccccc3Cl)o2)S1	67.1*	-4.4	4.8	-0.4	-0.2	79.8*	67.5*	34.5*
COc1ccc2c(c1)CN1C(=O)N(C3CCCC3)S(=O)(=O)CC21 (configuration not stated)	2.6	x	-2.1	0.4	-0.9	3.2	x	x
Cn1c(=O)c2c(nc(N3CCc4ccccc4C3)n2Cc2ccccc2F)n(C)c1=O	-3.1	0.3	-1.1	-0.6	-1.8	-0.4	x	x
CC(=O)NNc1cc(C)nc(N)n1	-3.9	-1.0	2.7	3.1	-0.8	65.9*	3.3	1.4
COc1ccc([C@@H]2CC=C(C(=O)O)[C@H](c3ccc(Cl)cc3)N2S(=O)(=O)c2ccc(C)cc2)cc1OC	4.6	-3.5	5.1	4.7	1.3	57.5*	34.1	9.3*
COc1ccc(CN2c3c(Br)cccc3C(=O)CS2(=O)=O)cc1	x	8.8	x	x	x	x	x	x
CN(C)S(=O)(=O)c1cccc(C(=O)Nc2ccccc2[N+](=O)[O-])c1	5.5	2.6	-2.0	3.2	6.2	4.3	x	x
Cc1c(Nc2nc3ccccc3nc2NS(=O)(=O)c2cccc(Cl)c2)c(=O)n(-c2ccccc2)n1C	2.0	-3.3	-5.5	4.1	3.2	52.4*	47.9*	15.1*
COC(=O)c1cc2c(c3c4ccccc4n(S(C)(=O)=O)c13)C(=O)N(Cc1ccccc1)C2	1.5	x	-2.6	-2.2	-2.8	13.8	x	x
Cc1cc(NC(=O)Cc2cn(C)c3ccccc23)ccc1Oc1cccnc1	2.7	x	-0.8	-0.3	2.4	5.1	x	x
CCC(Sc1nc2ccsc2c(=O)n1Cc1ccc(C(=O)O)cc1)C(=O)Nc1ccc(C)c(Cl)c1 (configuration not stated)	1.0	4.0	2.5	0.3	-4.5	74.0*	79.5*	48.7*
